Results taken from PubChem BioAssay AID1851 (National Center for Advancing Translational Sciences (NCATS), 2009).
Screen size: about 16,000 compounds; about 5,100 (32%) were called active. Roughly 25% stayed inconclusive and do not appear here. Calls come from the whole dose curve; as a rule, active = well fitted curve in the direction sought with a large enough effect; inconclusive = small, poorly fitted or top-dose-only effect, or effect the other way; inactive = no such curve, though single readings can be large or run the other way. The list shows a part of the results.

These molecules were tested against Cytochrome P450 3A4 (Homo sapiens) (UniProt P08684) (assay: Cytochrome panel assay with activity outcomes). Conditions: recombinant CYP, pro-luciferin dealkylation, luminescence, p450-cyp3a4; series mostly up to 57.1 µM.
Cytochrome P450 3A4 (Homo sapiens), sequence (P08684 whole entry, looked up): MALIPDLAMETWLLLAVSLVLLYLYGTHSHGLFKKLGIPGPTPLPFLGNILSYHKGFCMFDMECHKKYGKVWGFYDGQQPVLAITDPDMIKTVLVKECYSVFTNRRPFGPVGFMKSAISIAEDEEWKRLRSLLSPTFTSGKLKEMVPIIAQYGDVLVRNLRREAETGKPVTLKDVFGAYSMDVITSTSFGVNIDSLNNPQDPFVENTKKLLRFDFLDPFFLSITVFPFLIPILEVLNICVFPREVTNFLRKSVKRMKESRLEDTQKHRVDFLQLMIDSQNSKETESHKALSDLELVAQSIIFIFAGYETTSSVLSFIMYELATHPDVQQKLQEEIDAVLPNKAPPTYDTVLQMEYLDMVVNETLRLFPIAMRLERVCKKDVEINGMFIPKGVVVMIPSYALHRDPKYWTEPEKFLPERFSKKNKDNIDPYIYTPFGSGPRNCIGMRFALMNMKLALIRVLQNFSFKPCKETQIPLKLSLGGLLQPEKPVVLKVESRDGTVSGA
% is set by controls: 0 for no effect and ±100 for the full control effect.

AC50, inactive:
O=C(Cc1ccccc1I)Nc1ccccc1
O=C(O)CSc1cc(C(F)(F)F)nc(-c2ccccn2)n1
CCOC(=O)N/N=C/c1ccc(C)o1
COc1ccccc1N1CCN(Cc2cc(=O)n3ccsc3n2)CC1
C1CNCCOCCNCCN1
O=C1c2ccc3c4c(ccc(c24)C(=O)N1c1ccc2ccccc2c1)CC3
CC(C)NC[C@H](O)c1ccc(NS(C)(=O)=O)cc1
OC(CN1CCCCC1)CN1CCCCC1
COCCn1c(=O)c(-c2cc(F)cc(F)c2)nc2cnc(N3CCN(C)CC3)nc21
NC(=O)C1(N2CCCCC2)CCN(C(=O)c2ccc(-n3cnnn3)cc2)CC1
CC(C)CN1CC2(CCN(C(=O)c3cccc(F)c3)CC2)C1
CN(C)c1ncc2nc(-c3cc(F)cc(F)c3)c(=O)n(C[C@H]3CCCO3)c2n1
O=C(O)COc1ccc(OCCNC[C@@H](O)COc2ccccc2)cc1
Cc1ccc(Oc2nnc(-c3ccccc3)cc2C#N)cc1
Cc1ccc(C(=O)NCC2CCCO2)cc1N1CCCC1=O (stereo unspecified)
COCCNc1ccnc(-c2ccccc2C(F)(F)F)n1
Cc1ccc(Oc2nn[nH]n2)cc1
NC(=NCCC[C@H](N)C(=O)O)NO
CCC(=O)N[C@@H]1CCc2cccc(OC)c2C1
Cc1ccccc1OC/C(O)=C(\C#N)c1nc2ccccc2[nH]1
COCCNC(=O)C1CCN(S(=O)(=O)N2CCC3(CC2)OCCO3)CC1
O=C(N/N=C/c1ccccn1)c1ccco1
Cc1cc(C)cc(Oc2coc3cc(OC(=O)c4cccs4)ccc3c2=O)c1
Cc1cccc(-n2ncc3c(Nc4c(C)n(C)n(-c5ccccc5)c4=O)ncnc32)c1
Cc1nnc(N(C)C(=O)c2ccccn2)s1
CCC#CCOCC(=O)Nc1ccccc1
c1ccc(-c2nccc(-c3ccc(-n4cnc5ccccc54)cc3)n2)nc1
CCC(=O)NC(NCC1CCCO1)C(Cl)(Cl)Cl (stereo unspecified)
CC(C)OC(=O)C(C#N)c1nc2ccccc2nc1N1CCN(Cc2ccccc2)CC1 (stereo unspecified)
CCC(=O)NNC(=O)CCC(=O)Nc1ccccc1
O=C(O)c1cc2cc(Cl)ccc2oc1=O

AC50, active:
CC(=O)Nc1ccc(S(=O)(=O)NCC2CCC(C(=O)N3CCN(c4ccccn4)CC3)CC2)cc1 (stereo unspecified) 12.6 µM
CCCCOC(OCCCC)[C@H](O)CSc1ccc2ccccc2c1 5.01 µM
O=C(NC1CCCCC1)C(c1cccs1)N(Cc1cccs1)C(=O)c1ccco1 (stereo unspecified) 3.16 µM
O=c1cnc2cnc(Nc3ccccc3)nc2n1Cc1cccs1 15.8 µM
CC(C(=O)NC1CCCC1)N(C(=O)c1snc(C(N)=O)c1N)c1ccc2c(c1)OCCO2 (stereo unspecified) 3.55 µM
O=C(Nc1ccccc1)N1CCCC(c2nc(-c3ccc(F)cc3)no2)C1 (stereo unspecified) 14.1 µM
Cc1ccc(S(=O)(=O)c2cc3ccccc3oc2=Nc2ccc3c(c2)OCO3)cc1 2 µM
COc1ccc(CNc2ncncc2-c2ccccc2OC)c(OC)c1 0.316 µM
CC(C)(C)c1nc(SCC(=O)Nc2ccc3c(c2)OCCO3)c2ccccc2n1 7.08 µM
CC[C@]1(O)C[C@@H]2CN(CCc3c([nH]c4ccccc34)[C@](C(=O)OC)(c3cc4c(cc3OC)N(C)[C@H]3[C@](O)(C(=O)OC)[C@@H](C(=O)OC)[C@@]5(CC)C=CCN6CC[C@@]43[C@@H]65)C2)C1 15.8 µM
O=C(NCCCn1ccnc1)c1ccc(Br)c(S(=O)(=O)N2CCOCC2)c1 2 µM
N#Cc1cccc(-c2nc(N3CCNCC3)c3ccccc3n2)c1 31.6 µM
COc1ccc(CNc2ncncc2-c2cccnc2)c(OC)c1 0.501 µM
C=CCNC(=S)Nc1ccc2nc(C)c(C)nc2c1 15.8 µM
CCn1c2ccccc2c2cnc(N=CN(C)C)c(C#N)c21 7.94 µM
Cc1cccc(CNc2cc(-c3cccc(C#N)c3)ncn2)c1 7.94 µM
COc1cccc(N=Cc2c[nH][nH]c2=O)c1 14.1 µM
COc1ccccc1C(c1nnnn1C(C)(C)C)N1CCCc2ccccc21 (stereo unspecified) 10 µM
COc1ccccc1CNc1ccnc(-c2ccc(N(C)C)cc2)n1 7.94 µM
O=S(=O)(NCc1cn2ccsc2n1)c1ccc(Oc2ccccc2)cc1 11.2 µM
COc1ccc(-c2nn3cnnc3s2)cc1OC 14.1 µM
CCn1c(=O)[nH]c2cc(Cl)c(Cl)cc21 12.6 µM
O=C(NCc1ccccn1)C1CC(c2ccc(Cl)c(Cl)c2)=NO1 (stereo unspecified) 25.1 µM
COC(=O)C/C=C\[C@@H](C)[C@@H](/C=N\OC[C@@H](O)COCc1ccco1)NS(=O)(=O)c1ccc(C)cc1 3.16 µM
COc1cccc(-c2nc(NC3CC3)c3ccccc3n2)c1 1.26 µM
COc1ccc(S(=O)(=O)N(CC(=O)NCC2CCCO2)c2ccc(F)cc2)cc1OC (stereo unspecified) 8.91 µM
CC1CCCC(NC(=O)CCn2c(=O)oc3ccccc32)C1C (stereo unspecified) 14.1 µM
Cc1ccc(-n2c(C)cc(C(=O)CSc3n[nH]c(N)n3)c2C)cc1 10 µM
COCCNC(=O)CSc1nc2ccc(N3CCOCC3)cc2c(=O)n1Cc1ccc(OC)cc1 5.01 µM
COc1ccccc1-c1cncnc1NCc1cccs1 0.398 µM
C[C@@H](C(=O)NCCc1c[nH]c2ccccc12)[C@H]1C[C@]1(C)[C@H](NC(=O)OCc1ccccc1)c1ccccc1 1.58 µM
Cc1ccc(CNC(=O)C2CCCN2C(=O)NCc2ccccc2)cc1 (stereo unspecified) 3.55 µM
CC(=O)OC[C@@H]1O[C@@H](O/N=C2/C[C@@H](O)[C@@H](O)[C@@H]3[C@@H]4C(=O)N(Cc5ccc6c(c5)OCO6)C(=O)[C@H]4CC[C@H]23)[C@H](OC(C)=O)[C@H](OC(C)=O)[C@@H]1OC(C)=O 5.01 µM
O=C(Nc1cccc(NC(=O)N2CCN(c3ccccc3)CC2)c1)N1CCN(c2ccccc2)CC1 6.31 µM
Cc1cc(C(=O)N[C@H](c2ccccc2)[C@@]2(C)C[C@@H]2[C@@H](C)C(=O)Nc2ccc3ccccc3c2)n(C)n1 0.794 µM
CN(C)Cc1ccccc1-c1nccc(NC2CC2)n1 15.8 µM
CCc1nc(SCC(=O)NCCc2ccccc2)c2oc3ccccc3c2n1 3.55 µM
COc1ccc(-c2nc3cnc(N4CCNCC4)nc3n(Cc3cccc(OC)c3)c2=O)cc1 15.8 µM
c1ccc(SCc2nc3ccccc3[nH]2)cc1 12.6 µM
COc1ncc2nc(-c3cccc(C#N)c3)c(=O)n(CCC#N)c2n1 25.1 µM
COc1ccccc1CN(Cc1cc2cc3c(cc2[nH]c1=O)OCCO3)Cc1nnnn1Cc1ccco1 10 µM

activity, negative = inhibition, inactive:
O=C(c1cnc(N2CCN(c3ncccn3)CC2)c2ccccc12)N1CCN(c2ccccn2)CC1 -7.43% [at 11.4 µM]
O=S(=O)(O)c1ccc(-c2nnc(-c3ccccn3)nc2-c2ccc(S(=O)(=O)O)o2)o1 6.48% [at 11.4 µM]
O=C(O)CCCSc1ccccc1 5.11% [at 11.4 µM]
NNS(=O)(=O)c1cc(C(=O)O)cc(C(=O)O)c1 -6.08% [at 11.4 µM]
CCOC(=O)N1CCN(C(=O)c2ccc(NC(C)=O)cc2)CC1 -1.46% [at 2.29 µM]
CCOc1ccc(C(=O)Nc2ccccc2N2CCCC2)cc1 -11.9% [at 2.29 µM]
CC(C)CNC(=O)CCCc1c[nH]c2ccccc12 14.6% [at 2.29 µM]
C[C@H]1C[C@H]2[C@H]3CCC4=CC(=O)C=C[C@@]4(C)[C@]3(F)[C@H](O)C[C@]2(C)[C@@]1(O)C(=O)COP(=O)(O)O 7.91% [at 11.4 µM]
CCOC(=O)C1=C(C)C(c2ccccc2OC)NC(=S)N1 (stereo unspecified) -19.1% [at 2.29 µM]
C[C@H]1/C=C\CC(=O)OC[C@H](C)C(=O)N2CCC[C@@H]2C(=O)OC1 -17.6% [at 11.4 µM]
Nc1c(OCC(=O)O)ccc2cc(S(=O)(=O)O)ccc12 -9.68% [at 11.4 µM]
CC(=O)c1cc2ccccc2oc1=O -7.81% [at 25.6 µM]
NC(=O)NCc1ccc(Cl)cc1 4.51% [at 11.4 µM]
Cn1c(=S)c2[nH]c(SCCN3CCCC3)nc2n(C)c1=O -16% [at 11.4 µM]
CS[C@@H](CC(=O)O)C(=O)O -17% [at 11.4 µM]
CCSc1nnc(NC(=O)COc2ccc3ccccc3c2)s1 -4.8% [at 2.29 µM]
O=C(O)[C@@H]1Cc2c([nH]c3ccccc23)[C@@H](CCCCO)N1 1.47% [at 11.4 µM]
CCOC(=O)Oc1c(OC)cc(C(=O)O[C@H]2C[C@H]3CN4CCc5c([nH]c6cc(OC)ccc56)[C@@H]4C[C@H]3[C@@H](C(=O)OC)[C@@H]2OC)cc1OC -29.6% [at 25.6 µM]
[Cu].[O-]/N=C1/C(=[OH+])Nc2ccccc21.[O-]Nc1c(O)[nH]c2ccccc12 1.34% [at 11.4 µM]
